These results are taken from ChEMBL document CHEMBL1961873, “Compounds: GSK PKIS; Assays: Nanosyn kinase panel” (2012).

Assay [1] deals with T1, 3-phosphoinositide-dependent protein kinase 1 (Homo sapiens) (UniProt O15530).
T1 sequence (whole entry): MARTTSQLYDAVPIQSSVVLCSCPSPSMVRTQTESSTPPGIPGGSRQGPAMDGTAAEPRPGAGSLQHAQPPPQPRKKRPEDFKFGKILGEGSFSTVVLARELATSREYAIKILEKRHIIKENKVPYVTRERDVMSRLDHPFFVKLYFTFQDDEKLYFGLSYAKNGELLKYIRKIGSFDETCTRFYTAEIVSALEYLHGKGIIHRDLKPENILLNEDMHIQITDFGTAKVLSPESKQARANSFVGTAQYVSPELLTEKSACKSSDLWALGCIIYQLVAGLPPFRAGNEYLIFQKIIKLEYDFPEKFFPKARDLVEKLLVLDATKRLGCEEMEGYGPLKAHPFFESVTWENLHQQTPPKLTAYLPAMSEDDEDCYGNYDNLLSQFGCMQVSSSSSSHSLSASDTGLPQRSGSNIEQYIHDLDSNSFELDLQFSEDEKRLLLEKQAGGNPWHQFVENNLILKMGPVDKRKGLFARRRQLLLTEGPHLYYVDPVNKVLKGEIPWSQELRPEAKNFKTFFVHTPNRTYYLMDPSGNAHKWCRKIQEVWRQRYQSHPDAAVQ
Particulars: at 0.1 µM.

Assay [2] concerns the target cAMP-dependent protein kinase catalytic subunit alpha (Homo sapiens) (UniProt P17612). To be noted: at 0.1 µM.
For assay [3] the target is unchanged. To be noted: at 1 µM.
For assay [4], the target named is Protein kinase C alpha type (Homo sapiens) (UniProt P17252). Particulars: at 0.1 µM.
Assay [5] has the same target. To be noted: at 1 µM.
For assay [6], the target named is Protein kinase C beta type (Homo sapiens) (UniProt P05771). Particulars: at 0.1 µM.
Chain of Protein kinase C beta type (Homo sapiens) (P05771 2-671 limits assumed): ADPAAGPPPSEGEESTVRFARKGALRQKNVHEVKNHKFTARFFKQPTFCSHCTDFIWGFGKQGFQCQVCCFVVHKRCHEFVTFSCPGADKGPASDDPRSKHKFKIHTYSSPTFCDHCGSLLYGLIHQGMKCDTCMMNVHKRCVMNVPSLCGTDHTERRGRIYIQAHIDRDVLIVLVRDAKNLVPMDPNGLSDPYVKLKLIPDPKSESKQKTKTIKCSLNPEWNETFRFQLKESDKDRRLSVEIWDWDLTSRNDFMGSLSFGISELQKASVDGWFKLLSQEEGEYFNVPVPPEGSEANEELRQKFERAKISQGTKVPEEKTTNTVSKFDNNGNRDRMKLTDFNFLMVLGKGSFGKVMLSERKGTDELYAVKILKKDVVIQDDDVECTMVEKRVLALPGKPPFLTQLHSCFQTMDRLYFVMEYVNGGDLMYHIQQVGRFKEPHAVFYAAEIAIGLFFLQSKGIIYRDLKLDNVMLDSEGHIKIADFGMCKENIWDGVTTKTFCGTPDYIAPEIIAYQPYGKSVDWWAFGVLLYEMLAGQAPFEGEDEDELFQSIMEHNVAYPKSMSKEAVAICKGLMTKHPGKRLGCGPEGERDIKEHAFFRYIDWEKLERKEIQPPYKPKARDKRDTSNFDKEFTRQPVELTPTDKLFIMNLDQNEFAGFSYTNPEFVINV
Assay [7] has the same target. To be noted: at 1 µM.
Assay [8] deals with Protein kinase C eta type (Homo sapiens) (UniProt P24723). To be noted: at 0.1 µM.
Chain of Protein kinase C eta type (Homo sapiens) (P24723 whole entry): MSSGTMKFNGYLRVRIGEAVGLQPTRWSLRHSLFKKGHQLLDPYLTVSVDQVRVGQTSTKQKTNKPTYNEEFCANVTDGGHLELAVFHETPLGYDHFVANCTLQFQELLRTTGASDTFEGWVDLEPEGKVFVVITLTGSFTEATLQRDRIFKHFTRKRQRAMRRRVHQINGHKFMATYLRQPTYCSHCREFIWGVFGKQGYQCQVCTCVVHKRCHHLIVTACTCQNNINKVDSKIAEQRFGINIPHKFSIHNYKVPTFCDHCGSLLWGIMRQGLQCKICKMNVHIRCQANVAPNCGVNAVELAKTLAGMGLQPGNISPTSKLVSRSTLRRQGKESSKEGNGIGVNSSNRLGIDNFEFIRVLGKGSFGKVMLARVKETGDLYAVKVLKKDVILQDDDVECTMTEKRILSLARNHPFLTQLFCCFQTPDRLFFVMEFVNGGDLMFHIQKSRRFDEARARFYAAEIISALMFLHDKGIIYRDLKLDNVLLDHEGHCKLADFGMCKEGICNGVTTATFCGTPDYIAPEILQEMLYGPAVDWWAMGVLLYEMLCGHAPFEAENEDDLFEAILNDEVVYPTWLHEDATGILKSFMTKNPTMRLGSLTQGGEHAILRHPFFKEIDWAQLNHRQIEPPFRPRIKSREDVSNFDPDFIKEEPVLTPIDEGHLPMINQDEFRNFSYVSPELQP
The target is the same in assay [9]. Particulars: at 1 µM.
In assay [10] the target is Protein kinase C gamma type (Homo sapiens) (UniProt P05129). Particulars: at 0.1 µM.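 Further: values are mean percent inhibition of PKC gamma.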

`COc1cccc(-n2cnc3c(N/N=C/c4ccncc4)ncnc32)c1`: the inhibition is 0.77% in assay [1]; -1.92% in [2]; 0.18% in [3]; -2.58% in assay [4]; -3.28% in assay [5]; 3.24% in assay [6]. Further, the inhibition turned out to be 5.82% in assay [7], 3.47% in assay [8], 0.69% in [9] and 0.93% in assay [10].
For `O=C(Nc1n[nH]c2nc(-c3ccco3)ccc12)C1CC1`, the inhibition in assay [1] is 2.58%; in assay [2], 1.78%; in assay [3], 4.07%; in [4] it was -0.2%; in [5], 0.41%; in assay [6], -0.22%. Besides, the inhibition was -1.09% in [7], -0.3% in [8], 1.42% in [9] and -0.6% in assay [10].
With `O=C(Nc1n[nH]c2cc(-c3ccccc3)ccc12)C1CC1`, the inhibition in [1] is 1.51%; in assay [2], 1.89%; in assay [3] it was 2.35%; in assay [4], 0.99%; in assay [5], 1.87%; in [6] it was -0.78%. Further, the inhibition amounted to 4.47% in assay [7], 2.72% in [8], 2.77% in assay [9] and 1.69% in assay [10].
For `FC(F)(F)c1cccc(Nc2nccc(-c3cnn4nc(-c5ccccc5)ccc34)n2)c1`, the inhibition in assay [1] was -0.51%; in assay [2] it was 1.63%; in assay [3], 0.52%; in assay [4], -0.27%; in [5], 0.87%; in assay [6], -0.86%. Further, the inhibition was 2.15% in [7], 2.08% in [8], 3.01% in assay [9] and 2.43% in assay [10].
For `COc1cc2ncn(-c3cc(OCc4ccccc4C(F)(F)F)c(C(C)=O)s3)c2cc1OC`, the inhibition was 0.15% in assay [1]; 1.04% in assay [2]; 1.7% in assay [3]; -0.12% in assay [4]; 0.82% in assay [5]; 1.02% in assay [6]. Moreover, the inhibition is 0.44% in assay [7], 3.8% in assay [8], 3.47% in assay [9] and -0.98% in [10].
Take `CCS(=O)(=O)c1ccc(OC)c(Nc2ncc(-c3ccccc3Cl)o2)c1`: the inhibition worked out at 4.14% in assay [1]; 1.17% in assay [2]; 1.75% in assay [3]; 0.48% in [4]; 1.87% in [5]; 0.67% in [6]. Also, the inhibition in [7] was 0.07%; in [8], 0.14%; in [9], 0.6%; in [10], -2.72%.
Turning to `COc1cc2ncn(-c3cc(OCCc4ccccc4)c(C(N)=O)s3)c2cc1OC`, the inhibition was 1.29% in assay [1]; 1.37% in assay [2]; -1.08% in assay [3]; 0.95% in assay [4]; 1.14% in [5]; 0.05% in assay [6]. Moreover, the inhibition in assay [7] is -0.8%; in assay [8], -1.3%; in assay [9], 0.58%; in assay [10], 1.89%.
Regarding `COc1cc(N2CCN(C(C)C)CC2)ccc1Nc1nc(Nc2ccc(F)cc2C(=O)NC[C@@H](O)CO)c2cc[nH]c2n1`, the inhibition is -0.19% in [1]; -1.57% in assay [2]; 0.73% in assay [3]; -2.86% in [4]; -2.46% in [5]; 1.6% in assay [6]. The inhibition in assay [7] is 4.35%; in [8], 4.05%; in assay [9] it was 7.17%; in assay [10], -2.06%.
On to `COc1cc(Nc2ncc(-c3ccccc3)o2)cc(OC)c1OC`, for which the inhibition in assay [1] was -0.87%; in [2] it was -0.33%; in assay [3], -0.26%; in assay [4], -0.31%; in [5] it was 1.1%; in assay [6], -1.34%. Moreover, the inhibition was 2.43% in [7], -0.81% in assay [8], -4.38% in assay [9] and -1% in assay [10].
On to `N#Cc1ccc(Oc2nccc(-c3c(-c4ccc(F)cc4)ncn3C3CCNCC3)n2)cc1`, for which the inhibition in assay [1] came out at 8.47%; in assay [2], 2.63%; in assay [3] it was 5.75%; in assay [4] it was 0.69%; in assay [5], 2.61%; in assay [6] it was 1.45%. Moreover, the inhibition in assay [7] worked out at 2.93%; in [8], 6.05%; in [9], 5.43%; in assay [10] it was 1.87%.
As to `O=C(Nc1n[nH]c2nc(-c3ccc(O)cc3)c(Br)cc12)C1CC1`, the inhibition in assay [1] turned out to be 5.57%; in [2], 2.91%; in assay [3], 5.49%; in assay [4], 5.38%; in assay [5], 36.9%; in [6] it was 6.11%. For the same molecule, the inhibition in [7] was 36.5%; in assay [8] it was 6.81%; in assay [9], 12.9%; in assay [10], 12.7%.
In the case of `Cc1ccc(C(=O)NC2CCC2)cc1-c1ccc(C(=O)NCC2CC2)cc1`, the inhibition in assay [1] is 1.97%; in [2] it was 1.15%; in [3], 1.14%; in assay [4], 0.19%; in [5], -0.23%; in assay [6], 0.31%. In addition, the inhibition in [7] came out at 1.48%; in assay [8], 7.1%; in assay [9] it was 2.68%; in [10] it was 0.43%.
Turning to `COC(=O)Nc1nc2ccc(Sc3ccc(NC(=O)Nc4cc(C(F)(F)F)ccc4F)cc3)cc2[nH]1`, the inhibition is 1.38% in assay [1]; -0.04% in assay [2]; 2.01% in assay [3]; 0.22% in assay [4]; 0.15% in assay [5]; 0.84% in assay [6]. In addition, the inhibition was 0.31% in assay [7], -1.46% in assay [8], 0.54% in assay [9] and 2.88% in [10].
Turning to `Cc1ccc(C(=O)NC(C)C)cc1-c1ccc(C(=O)NCC2CC2)cc1`, the inhibition in assay [1] was -3.15%; in [2], -2.08%; in assay [3], -1.32%; in [4], -0.49%; in [5] it was 0.46%; in assay [6], -0.62%. Besides, the inhibition in [7] is -0.82%; in assay [8], -2.29%; in [9], -3.07%; in [10] it was -0.67%.
Take `O=C(Nc1ccc(Oc2ccc3[nH]c(NC(=O)c4ccccc4)nc3c2)cc1)Nc1cc(C(F)(F)F)ccc1F`: the inhibition in assay [1] was 1.16%; in [2], 1.01%; in assay [3], 1.45%; in [4], 0.3%; in [5], 1.8%; in assay [6] it was 0.29%. For the same molecule, the inhibition is 3.18% in assay [7], 1.1% in [8], 4.58% in [9] and 3.6% in assay [10].
For the molecule `C/C(Nc1ccc(S(N)(=O)=O)cc1)=C1/C(=O)Nc2ccccc21`, the inhibition was 6.52% in assay [1]; -1.19% in [2]; 2.61% in [3]; 0.02% in assay [4]; 0.38% in [5]; -0.26% in assay [6]. The inhibition in assay [7] is 1.85%; in [8] it was -1.23%; in assay [9], -1.17%; in [10] it was -3.82%.
As for `COc1ccc2cc(-c3c(-c4ccncc4)nc(-c4ccc(S(C)(=O)=O)cc4C)n3C)ccc2c1`, the inhibition in assay [1] is 0.71%; in [2] it was 8.44%; in [3], 29.8%; in [4], 1.11%; in assay [5], 6.73%; in [6], 2.3%. Further, the inhibition in assay [7] turned out to be 14.5%; in assay [8], 7.27%; in assay [9], 7.65%; in assay [10] it was 2.09%.

For orientation: inhibition means the change of the read-out against control, counted positive when it falls.
